This passage reports outcome and AC50 results from PubChem BioAssay (EPA / NIEHS).

Broadly, the AC50 is the midpoint of the concentration-response curve, whichever way the signal moves.

The nature of test [1]: ATG_ISRE_CIS: Attagene CIS-FACTORIAL HepG2 Assay for human Interferon Regulatory Factor 1 (IRF1) binding to an Interferon-Stimulated Response Element (ISRE) (AID 2282948). Particulars: HepG2 ISRE cis-reporter (Attagene), mRNA transcription readout; actives raise or lower the signal. An outline of the steps: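 Multiplexed mRNA reporter readout in human liver HepG2 cells: cis-element-driven reporters transfected, compound added for 24 h, transcripts amplified, fluorescently labelled and sized by capillary electrophoresis; curve fitting bidirectional against DMSO.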

Test [2] in a line: ATG_M_32_CIS: Attagene CIS-FACTORIAL HepG2 Assay for M32 Transcription Factor (Internal Marker) (AID 2282949).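 Further: background control marker of the multiplexed CIS panel rather than a real target.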 The settings on record: HepG2 Attagene cis-factorial M32 reporter, mRNA; actives raise or lower the signal. Summed up:
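HepG2 transfectants (cis-regulated reporter transcription units) dosed 24 h. Reporter mRNA by RT-PCR plus CE, analysed as gain or loss relative to DMSO.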

A short description of test [3]: ATG_M_06_CIS: Attagene CIS-FACTORIAL HepG2 Assay for M06 Transcription Factor (Internal Marker) (AID 2282950). Particulars: HepG2 Attagene CIS-FACTORIAL M06 internal marker reporter; actives raise or lower the signal. An outline of the steps: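 Fluorescence-labelled RT-PCR products from cis-promoter reporter units, cut with HpaI and resolved by capillary electrophoresis, give the signal. Cells are human HepG2, dosed for 24 h. Serves as background control, fitted relative to DMSO.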

Test [4] concerns the target Hepatocyte nuclear factor 6 (Homo sapiens) (UniProt Q9UBC0). The test is described as follows: ATG_HNF6_CIS: Attagene CIS-FACTORIAL HepG2 Assay for human Hepatocyte Nuclear Factor 6 (HNF6) (AID 2282952). The settings on record: HepG2 Attagene cis-factorial HNF6 reporter transcription; actives raise or lower the signal. An outline of the steps: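 Endogenous factor activity read in transiently transfected HepG2 via promoter-regulated reporter transcripts. RNA harvested 24 h post-dosing, reverse-transcribed, PCR-amplified, FAM-labelled, HpaI-digested and resolved by capillary electrophoresis; fitted in both directions against DMSO.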

Test [5] concerns the target Heat shock factor protein 1 (Homo sapiens) (UniProt Q00613). Nature of the test: ATG_HSE_CIS: Attagene CIS-FACTORIAL HepG2 Assay for human Heat Shock Transcription Factor 1 (HSE) (AID 2282953). Particulars: HepG2 HSE cis-reporter, Attagene RNA transcription; actives raise or lower the signal. An outline of the steps: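 After a 24 h incubation with test chemical, transfected HepG2 cells were harvested for RNA; reporter transcripts were measured by RT-PCR and capillary electrophoresis. Values reflect gain or loss of signal relative to DMSO.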

The nature of test [6]: ATG_MRE_CIS: Attagene CIS-FACTORIAL HepG2 Assay for human Metal Responsive Element (MRE) (AID 2282954). Particulars: HepG2 MRE cis-reporter transcription, Attagene multiplex; actives raise or lower the signal. An outline of the steps: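 Endogenous MRE-dependent transcription read as reporter mRNA in transiently transfected human HepG2 cells at 24 h. RNA reverse-transcribed, PCR-amplified, labelled and resolved by capillary electrophoresis; gain or loss relative to DMSO.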

The target of test [7] is Paired box protein Pax-6 (Homo sapiens) (UniProt P26367). Nature of the test: ATG_Pax6_CIS: Attagene CIS-FACTORIAL HepG2 Assay for human Paired Box 6 (PAX6) (AID 2282956). The settings on record: HepG2 CIS-FACTORIAL PAX6 reporter transcription, RNA readout; actives raise or lower the signal. An outline of the steps: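 Fluorescent RT-PCR products separated by capillary electrophoresis report PAX6-linked promoter mRNA in HepG2 cells 24 h post-dose. Curves fitted bidirectionally, DMSO as negative control.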
Chain of Paired box protein Pax-6 (Homo sapiens) (P26367 whole entry, looked up): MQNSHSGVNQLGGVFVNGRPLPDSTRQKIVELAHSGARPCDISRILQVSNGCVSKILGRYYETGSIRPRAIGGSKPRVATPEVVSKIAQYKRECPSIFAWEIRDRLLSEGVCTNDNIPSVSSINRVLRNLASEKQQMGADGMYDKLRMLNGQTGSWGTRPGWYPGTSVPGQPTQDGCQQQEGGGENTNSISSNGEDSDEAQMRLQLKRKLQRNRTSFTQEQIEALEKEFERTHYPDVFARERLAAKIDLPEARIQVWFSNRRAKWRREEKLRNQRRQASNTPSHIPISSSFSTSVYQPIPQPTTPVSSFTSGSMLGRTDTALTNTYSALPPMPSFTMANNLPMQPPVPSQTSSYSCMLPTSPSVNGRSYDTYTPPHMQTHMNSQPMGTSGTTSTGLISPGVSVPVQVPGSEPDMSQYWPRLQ

The nature of test [8]: ATG_PXRE_CIS: Attagene CIS-FACTORIAL HepG2 Assay for human Pregnane X Receptor Element (PXRE) (AID 2282957). The settings on record: HepG2 Attagene CIS-FACTORIAL PXRE reporter, mRNA; actives raise or lower the signal. Summed up:
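Reporter transcripts under endogenous PXR-responsive cis-regulation quantified from total RNA of transfected HepG2 cells 24 h post-dosing, via RT-PCR with fluorescent primer extension and capillary electrophoresis. Gain or loss of signal fitted against DMSO baseline.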

Test [9] is described as follows: ATG_RORE_CIS: Attagene CIS-FACTORIAL HepG2 Assay for human RAR-related Orphan Receptor Element (RORE) (AID 2282959). The settings on record: HepG2 Attagene cis-factorial RORE reporter, mRNA; actives raise or lower the signal. An outline of the steps:
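Cells were HepG2 carrying transfected cis-regulated reporter constructs, dosed for 24 hours. Total RNA was reverse-transcribed and reporter cDNA amplified, fluorescently labeled and sized by capillary electrophoresis. Activity was fitted bidirectionally relative to DMSO.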

Test [10] in a line: ATG_Sox_CIS: Attagene CIS-FACTORIAL HepG2 Assay for human SRY-box transcription factor (SOX) (AID 2282960). The settings on record: HepG2 Attagene cis-factorial SOX reporter, mRNA; actives raise or lower the signal. An outline of the steps: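 Transient MRTU transfection of HepG2; 24 h compound incubation; TriZol RNA, oligo(dT) RT, PCR, 6-FAM primer extension, HpaI cut, CE. Bidirectional fit, DMSO = baseline.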

The target in test [11] is Transcription factor Sp1 (Homo sapiens) (UniProt P08047). Nature of the test: ATG_Sp1_CIS: Attagene CIS-FACTORIAL HepG2 Assay for human Specificity Protein 1 (Sp1) (AID 2282961). Particulars: HepG2 Sp1 cis-reporter transcription, actives raise or lower the signal. An outline of the steps:
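Endogenous Sp1 activity was gauged in human liver HepG2 cells bearing transfected reporter units under a cis-regulating promoter. After 24 h dosing, reporter mRNA was quantified by RT-PCR with capillary electrophoresis, and activity fitted bidirectionally versus DMSO.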

A short description of test [12]: ATG_SREBP_CIS: Attagene CIS-FACTORIAL HepG2 Assay for human Sterol Regulatory Element Binding (SREBP) (AID 2282962). Particulars: HepG2 Attagene cis-factorial SREBP reporter, mRNA; actives raise or lower the signal. An outline of the steps:
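Endogenous factor activity is measured in HepG2 through multiplexed reporter units under cis-element control. Following a 24 h incubation, reporter transcripts are reverse-transcribed, PCR-amplified and sized by capillary electrophoresis; activity is fitted in both directions relative to DMSO.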

Test [13] concerns the target Signal transducer and activator of transcription 3 (Homo sapiens) (UniProt P40763). Nature of the test: ATG_STAT3_CIS: Attagene CIS-FACTORIAL HepG2 Assay for human Signal Transducer and Activator of Transcription 3 (STAT3) (AID 2282963). Particulars: HepG2, Attagene cis-factorial STAT3 reporter transcription; actives raise or lower the signal. Summed up: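 Readout is reporter transcript quantified by RT-PCR and capillary electrophoresis, with 6-FAM primer extension and HpaI digestion. Total RNA is taken 24 h after dosing transiently transfected HepG2 carrying cis-regulated reporter units. Bidirectional fit against DMSO.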

Test [14] can be described thus: ATG_TA_CIS: Attagene CIS-FACTORIAL HepG2 Assay for human TA Basal Promoter (AID 2282964). The settings on record: HepG2 Attagene CIS-factorial TA basal promoter reporter; actives raise or lower the signal. An outline of the steps:
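Multiplexed mRNA reporter assay, HepG2, 24 h. Reporter cDNA amplified, 6-FAM primer-extended, HpaI-cut, CE-sized; DMSO = negative control and baseline.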

Test [15] can be described thus: ATG_TCF_b_cat_CIS: Attagene CIS-FACTORIAL HepG2 Assay for human T-Cell-Factor with beta-catenin (TCF/b-cat) (AID 2282965). Particulars: HepG2 TCF/beta-catenin cis-reporter transcription, actives raise or lower the signal. Summed up: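 Measured: reporter mRNA in HepG2 transiently transfected with cis-promoter reporter units, 24 h after chemical addition. Fitting was bidirectional, DMSO as negative control.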

Test [16] concerns the target Hypoxia-inducible factor 1-alpha (Homo sapiens) (UniProt Q16665). Nature of the test: ATG_HIF1a_CIS: Attagene CIS-FACTORIAL HepG2 Assay for human Hypoxia Inducible Factor 1 (HIF1A) (AID 2282951). The settings on record: HepG2 Attagene cis-factorial HIF1a reporter transcription; actives raise or lower the signal. Summed up: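 Measures endogenous transcription-factor activity through cis-regulated reporter mRNA in HepG2. Cells dosed 24 h; transcripts quantified by RT-PCR with 6-FAM-labelled products separated by capillary electrophoresis; DMSO serves as negative control.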

The nature of test [17]: ATG_PPRE_CIS: Attagene CIS-FACTORIAL HepG2 Assay for human Peroxisome Proliferator-activated Response Element (PPRE) (AID 2282958). The settings on record: HepG2 PPRE cis-element reporter, Attagene transcription factor profiling; actives raise or lower the signal. An outline of the steps:
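Cells are first transfected transiently with the multiplexed reporter library, then dosed for 24 h. Total RNA is reverse-transcribed, amplified, fluorescently end-labeled and HpaI-cut before capillary electrophoresis; activity is fitted bidirectionally against DMSO controls.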

Test [18] in a line: ATG_PBREM_CIS: Attagene CIS-FACTORIAL HepG2 Assay for human Phenobarbital-responsive Enhancer Module (PBREM) (AID 2282955). Particulars: HepG2 PBREM cis-reporter, Attagene multiplexed transcription; actives raise or lower the signal. An outline of the steps: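 Fluorescence of labelled reporter cDNA fragments, resolved by capillary electrophoresis, gives mRNA induction in transfected HepG2 cells treated for 24 h; DMSO serves as negative control and baseline.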

The structures appear in SMILES notation. The source made the active and inactive calls. How the source made its calls: active means hit-call score of the fitted dose curve at least 0.9, where 1 is the maximum; inactive means score below 0.9.

Chain of Signal transducer and activator of transcription 3 (Homo sapiens) (P40763 whole entry, looked up): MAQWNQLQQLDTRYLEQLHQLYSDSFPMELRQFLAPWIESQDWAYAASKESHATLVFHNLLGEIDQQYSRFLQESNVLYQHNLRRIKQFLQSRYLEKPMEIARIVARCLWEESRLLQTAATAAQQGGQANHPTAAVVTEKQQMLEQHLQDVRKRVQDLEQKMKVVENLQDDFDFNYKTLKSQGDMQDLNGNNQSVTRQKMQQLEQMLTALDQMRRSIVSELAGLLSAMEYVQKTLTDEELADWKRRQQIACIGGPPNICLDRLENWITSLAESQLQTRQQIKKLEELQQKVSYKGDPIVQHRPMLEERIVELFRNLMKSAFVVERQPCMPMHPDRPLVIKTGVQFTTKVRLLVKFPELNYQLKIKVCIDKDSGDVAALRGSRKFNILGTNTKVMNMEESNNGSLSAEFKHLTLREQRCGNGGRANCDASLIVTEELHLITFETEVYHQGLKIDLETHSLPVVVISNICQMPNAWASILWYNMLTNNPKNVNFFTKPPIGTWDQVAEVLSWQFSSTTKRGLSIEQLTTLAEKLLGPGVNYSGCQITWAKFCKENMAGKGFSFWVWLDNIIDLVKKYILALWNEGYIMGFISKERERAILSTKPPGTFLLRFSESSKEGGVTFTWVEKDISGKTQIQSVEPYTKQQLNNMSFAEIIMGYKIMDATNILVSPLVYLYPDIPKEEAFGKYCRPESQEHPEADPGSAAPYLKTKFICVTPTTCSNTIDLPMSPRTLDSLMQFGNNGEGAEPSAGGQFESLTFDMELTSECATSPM
Chain of Heat shock factor protein 1 (Homo sapiens) (Q00613 whole entry, looked up): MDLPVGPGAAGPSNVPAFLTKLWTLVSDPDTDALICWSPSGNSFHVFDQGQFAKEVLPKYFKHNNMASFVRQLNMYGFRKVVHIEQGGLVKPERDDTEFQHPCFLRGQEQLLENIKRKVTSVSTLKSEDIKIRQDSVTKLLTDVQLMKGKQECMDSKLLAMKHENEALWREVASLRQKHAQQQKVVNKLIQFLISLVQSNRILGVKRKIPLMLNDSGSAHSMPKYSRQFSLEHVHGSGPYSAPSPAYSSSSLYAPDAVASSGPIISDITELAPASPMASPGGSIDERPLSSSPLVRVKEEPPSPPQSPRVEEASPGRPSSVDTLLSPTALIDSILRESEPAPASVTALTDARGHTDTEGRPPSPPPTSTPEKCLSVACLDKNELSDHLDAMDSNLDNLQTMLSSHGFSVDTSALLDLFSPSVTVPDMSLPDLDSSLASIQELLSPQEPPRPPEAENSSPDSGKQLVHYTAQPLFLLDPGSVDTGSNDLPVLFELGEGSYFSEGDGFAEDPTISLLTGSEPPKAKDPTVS
Chain of Transcription factor Sp1 (Homo sapiens) (P08047 whole entry, looked up): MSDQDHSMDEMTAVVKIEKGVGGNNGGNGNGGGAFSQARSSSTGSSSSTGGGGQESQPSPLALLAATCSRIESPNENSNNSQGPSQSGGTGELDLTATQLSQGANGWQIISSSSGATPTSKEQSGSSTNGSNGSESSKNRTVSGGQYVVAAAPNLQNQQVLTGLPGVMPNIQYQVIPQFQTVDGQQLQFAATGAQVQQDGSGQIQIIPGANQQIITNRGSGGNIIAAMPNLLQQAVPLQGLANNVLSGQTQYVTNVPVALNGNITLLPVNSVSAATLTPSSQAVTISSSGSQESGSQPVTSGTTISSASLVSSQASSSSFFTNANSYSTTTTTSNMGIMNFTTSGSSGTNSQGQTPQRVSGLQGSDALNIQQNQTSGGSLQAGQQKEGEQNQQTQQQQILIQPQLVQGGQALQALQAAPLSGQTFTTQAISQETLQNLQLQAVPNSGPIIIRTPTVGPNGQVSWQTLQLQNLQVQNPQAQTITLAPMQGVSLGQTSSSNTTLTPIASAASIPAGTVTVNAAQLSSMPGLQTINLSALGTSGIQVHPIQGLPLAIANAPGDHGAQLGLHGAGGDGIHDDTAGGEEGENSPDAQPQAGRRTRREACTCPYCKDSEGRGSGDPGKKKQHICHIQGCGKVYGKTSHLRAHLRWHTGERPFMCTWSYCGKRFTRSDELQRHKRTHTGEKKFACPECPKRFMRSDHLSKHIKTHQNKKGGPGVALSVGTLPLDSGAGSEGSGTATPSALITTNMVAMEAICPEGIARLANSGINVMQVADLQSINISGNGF
Chain of Hypoxia-inducible factor 1-alpha (Homo sapiens) (Q16665 whole entry, looked up): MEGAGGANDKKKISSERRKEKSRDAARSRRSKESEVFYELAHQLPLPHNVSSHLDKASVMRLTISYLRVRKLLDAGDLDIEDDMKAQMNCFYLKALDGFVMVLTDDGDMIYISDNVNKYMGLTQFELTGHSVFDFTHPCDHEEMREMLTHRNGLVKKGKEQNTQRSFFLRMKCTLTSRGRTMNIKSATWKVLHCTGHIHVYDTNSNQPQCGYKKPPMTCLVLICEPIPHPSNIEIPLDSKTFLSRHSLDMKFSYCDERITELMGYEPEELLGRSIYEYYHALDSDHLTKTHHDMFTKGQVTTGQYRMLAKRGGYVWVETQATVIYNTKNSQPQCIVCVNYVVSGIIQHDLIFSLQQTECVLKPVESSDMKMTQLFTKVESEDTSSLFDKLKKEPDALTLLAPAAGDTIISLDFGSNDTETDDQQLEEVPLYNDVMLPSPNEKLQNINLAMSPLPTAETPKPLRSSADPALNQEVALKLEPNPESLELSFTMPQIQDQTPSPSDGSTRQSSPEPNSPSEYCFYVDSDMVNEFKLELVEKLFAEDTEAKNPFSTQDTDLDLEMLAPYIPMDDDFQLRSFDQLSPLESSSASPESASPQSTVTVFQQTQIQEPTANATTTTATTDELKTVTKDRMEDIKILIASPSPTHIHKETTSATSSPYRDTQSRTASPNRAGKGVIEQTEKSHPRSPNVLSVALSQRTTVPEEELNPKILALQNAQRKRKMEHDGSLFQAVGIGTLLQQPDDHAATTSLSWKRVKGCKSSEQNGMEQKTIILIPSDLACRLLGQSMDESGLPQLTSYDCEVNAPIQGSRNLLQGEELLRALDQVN
Chain of Hepatocyte nuclear factor 6 (Homo sapiens) (Q9UBC0 whole entry, looked up): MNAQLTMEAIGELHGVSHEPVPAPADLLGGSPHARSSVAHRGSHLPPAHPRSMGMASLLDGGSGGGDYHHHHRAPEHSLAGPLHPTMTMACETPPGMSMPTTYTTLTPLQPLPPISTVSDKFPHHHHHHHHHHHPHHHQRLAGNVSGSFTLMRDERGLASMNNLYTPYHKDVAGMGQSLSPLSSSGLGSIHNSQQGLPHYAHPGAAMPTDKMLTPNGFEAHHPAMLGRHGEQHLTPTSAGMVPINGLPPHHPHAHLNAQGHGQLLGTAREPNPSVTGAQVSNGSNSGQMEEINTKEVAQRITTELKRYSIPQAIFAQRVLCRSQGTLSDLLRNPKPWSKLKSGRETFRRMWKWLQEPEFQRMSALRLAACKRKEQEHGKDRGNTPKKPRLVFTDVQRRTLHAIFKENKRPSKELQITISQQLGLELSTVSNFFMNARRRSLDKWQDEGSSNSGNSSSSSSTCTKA

As to `Cc1cc(S(=O)(=O)O)ccc1N=Nc1c(O)ccc2ccccc12`, the call in test [1], in [2], in test [3], in test [4], in test [5] and in test [6] was inactive. Moreover, the call in test [7], in test [8], in test [10], in [11], in test [12] and in [13] was inactive. The compound was classed as inactive in [14] and in test [15]. In addition, the AC50 in test [9] was 4.16 µM (active).

For the compound `CC(C)NCC(O)COc1ccc(CC(N)=O)cc1` (configuration not stated), the compound was called inactive in [1], in [2], in test [3], in test [4], in [5] and in test [6]. The outcome in test [7], in [8], in test [9], in test [10], in [11] and in test [12] was inactive. Also, the compound was classed as inactive in test [13] and in test [14].

On to `Brc1ccc(Br)c(Br)c1`, for which the result in test [1], in test [2], in test [3], in test [16], in test [4] and in [6] was inactive. The compound was classed as inactive in test [7], in test [8], in [9], in [10], in [11] and in test [12]. The compound was called inactive in [13], in test [14] and in [15].

Turning to `O=C1CCCC=CCCCCCCCCCC1`, the half-maximal activity concentration (AC50) is 41.2 µM (active) in test [1]; 63 µM (active) in test [5]; 9.05 µM (active) in test [8]; 48.8 µM (active) in [11]; 49.3 µM (active) in test [15]. The compound was classed as inactive in test [2], in test [16], in [4], in test [6], in test [7] and in [17]. Moreover, the result in [9], in [12] and in test [14] was inactive.

Regarding `CCC(=O)OCCOc1ccccc1`, the compound was classed as inactive in test [1], in [2], in test [3], in test [16], in test [6] and in [7]. Further, the compound was classed as inactive in test [8], in [9], in test [10], in test [11], in test [12] and in [14]. The compound was classed as inactive in test [15].

For the compound `N#Cc1ccc(CC(=O)c2cccc(C(F)(F)F)c2)cc1`, the result in test [1], in [3], in [16], in test [4], in [18] and in [7] was inactive. Also, the outcome in [17], in [9], in test [10], in test [11], in test [12] and in [13] was inactive. The result in [14] and in test [15] was inactive. For the same compound, the AC50 in test [5] is 150 µM (active); in test [6] it was 100 µM (active); in test [8], 5.18 µM (active).

As to `CCCCCCCCc1ccc(S(=O)(=O)O)cc1`, the compound was classed as inactive in [1], in [16], in test [6], in test [8], in test [17] and in test [9]. Moreover, the compound was classed as inactive in test [10], in test [13] and in test [15]. Also, the AC50 in [2] is 99.5 µM (active); in test [3], 155 µM (active); in [4], 167 µM (active); in test [7] it was 19.7 µM (active); in test [11], 186 µM (active); in test [12] it was 159 µM (active).

For `CC(C)CCCCCCCCCCCCCCC(=O)O`, the call in [1], in [3], in test [16], in test [4], in test [5] and in test [6] was inactive. Also, the result in test [18], in test [7], in test [8], in test [17], in test [9] and in test [10] was inactive. Also, the compound was classed as inactive in test [11], in test [12], in [13] and in test [14].

Consider `CC(C)CCCCCCc1ccc(OCCOCCO)cc1`, for which the compound was classed as inactive in [1], in [2], in test [16], in [4], in test [5] and in test [6]. For the same compound, the result in test [18], in test [7], in test [8], in [11], in test [12] and in test [13] was inactive. For the same compound, the result in test [14] was inactive.
